High-throughput results (PubChem)
TDP1 block = inhibitors of human tyrosyl-DNA phosphodiesterase TDP1. Q9NUW8. recombinant TDP1, AlphaScreen DNA substrate cleavage. hit rate 0.28% among 350,000. Potency, µM (series often up to 130 µM), inactives show at the top dose activity change, negative = inhibition, most hits filed as inhibitors. AID 485290; further: potency means the concentration at half of the fitted maximal effect; on the % scale 0 is the no-effect control and ±100 the full control effect; nearly all actives have a fitted effect of over 40% in size
Target sequence (Q9NUW8 whole entry, looked up): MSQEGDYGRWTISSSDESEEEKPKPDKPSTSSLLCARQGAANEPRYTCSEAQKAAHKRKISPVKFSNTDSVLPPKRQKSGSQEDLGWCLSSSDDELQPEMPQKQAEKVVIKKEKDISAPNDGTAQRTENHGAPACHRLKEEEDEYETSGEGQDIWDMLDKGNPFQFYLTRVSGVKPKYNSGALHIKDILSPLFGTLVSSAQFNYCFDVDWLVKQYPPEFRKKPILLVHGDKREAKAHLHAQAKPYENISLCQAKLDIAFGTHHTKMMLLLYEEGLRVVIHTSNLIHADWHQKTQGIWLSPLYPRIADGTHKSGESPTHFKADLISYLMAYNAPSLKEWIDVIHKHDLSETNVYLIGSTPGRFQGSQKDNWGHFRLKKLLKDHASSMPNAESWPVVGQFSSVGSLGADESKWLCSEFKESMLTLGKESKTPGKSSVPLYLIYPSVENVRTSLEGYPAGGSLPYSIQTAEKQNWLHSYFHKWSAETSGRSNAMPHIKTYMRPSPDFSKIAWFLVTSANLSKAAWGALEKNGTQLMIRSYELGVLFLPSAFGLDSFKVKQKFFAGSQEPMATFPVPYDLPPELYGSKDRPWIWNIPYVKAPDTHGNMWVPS
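Compounds were preincubated with Tdp1 (1 nM final) for 15 min at room temperature before substrate (15 nM final) started a 5 min reaction; beads (10 ug/ml final) were then added for 10 min before AlphaScreen detection.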
TDP1 cell CPT = DT40-hTDP1 cell growth loss with CPT | Potency, µM (doses to about 46.2 µM), for the others: at the highest dose activity change, negative = growth inhibition, actives largely listed as inhibitors | AID 686979 | hit rate 12% among 420,000 | chicken DT40 Tdp1-/-;hTDP1 cells + 20 nM CPT, ATP luminescence, 48 h; further: potency means the concentration at half of the fitted maximal effect; on the % scale 0 is the no-effect control and ±100 the full control effect; nearly all actives have a fitted effect of over 55% in size
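Cell growth measured by CellTiter-Glo luminescence after a minimum 48 h, 37 C compound exposure with 20 nM CPT in Tdp1-knockout DT40 cells stably expressing hTDP1, seeded 400/well; qHTS titration format.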
DT40 TDP1 no CPT = qHTS for Inhibitors of human tyrosyl-DNA phosphodiesterase 1 (TDP1): qHTS in cells in absence of CPT. DT40 Tdp1-/- hTDP1 cells, no CPT, ATP luminescence, 48 h. Potency, µM (series often up to 46.2 µM), without a hit: at the top dose activity change, negative = growth inhibition, hits mostly inhibitors. hit rate 15% among 420,000. AID 686978, 2013; further: potency means the concentration at half of the fitted maximal effect; on the % scale 0 is the no-effect control and ±100 the full control effect; nearly all actives have a fitted effect of over 55% in size
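A cellular qHTS used chicken DT40 cells lacking endogenous Tdp1 but carrying stably transfected human TDP1. Compounds were applied without camptothecin, and cell growth kinetics were judged by ATP-dependent luminescence after ≥48 hr.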
TGFb inhibitor = blocks TGF-b signaling; AID 588855; hit rate 1.2% among 410,000; HepG2 CAGA-GFP TGF-b/SMAD3 reporter, GFP fluorescence, 18 h; TGF-beta stimulated, 500 pg/mL final; Potency, µM (series often up to 46.1 µM), for the others: top-dose activity, negative = inhibition, hits mostly inhibitors; further: potency means the concentration at half of the fitted maximal effect; on the % scale 0 is the no-effect control and ±100 the full control effect; nearly all actives have a fitted effect of over 65% in size
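Using HEPG2 CAGA-GFP reporter cells at 1000 cells/well, we pinned test compounds, stimulated with recombinant TGF-beta (500 pg/mL final) and measured total well GFP after 18 h.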
HepG2 viability = counter-screen for TGF-b inhibitors: cytotoxicity in HepG2 cells | HepG2 CAGA-GFP viability, ATP luminescence, 18 h | Potency, µM (top dose mostly 46.1 µM), for inactives: at the top dose activity change, negative = cytotoxicity, usual class: cytotoxic | hit rate 0.76% among 410,000; further: potency means the concentration at half of the fitted maximal effect
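CellTiter-Glo luminescence gave cytotoxicity after 18 hours at 37 degrees C. The cells were HepG2 CAGA-GFP in 1% FBS DMEM, stimulated with 500 pg/mL TGF-beta after compound addition. %Activity was normalised to no-cell wells (complete cell-killing) and DMSO (no toxicity), and curves were fitted and classified.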
IL1B secr inh = inhibitors of inflammasome signaling (IL-1 beta secretion). hit rate 4.7% among 360,000. AID 743279. THP-1 LPS/ATP IL-1B secretion, AlphaLISA, 16 h; stronger effect = lower value. activity change, % at 57.5 µM; in the data active means activity change below about -50%; inconclusive means mostly about -30% to -49%; further: on the % scale 0 is the no-effect control and ±100 the full control effect
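THP-1 cells pretreated 1 hr with compounds (up to 57.5 uM final), then stimulated with LPS (250 ng/mL final) plus ATP (1.25 mM final); secreted IL-1B measured by AlphaLISA after 16 hr, decreased signal indicating inhibition.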
* = called active by the depositor; ? = inconclusive; . = not tested or not shown; [ ] = another dose, or the depositor's remark. Only some compounds are listed: those with a hit (about 18% of all), similar ones and a draw of the others. Unless noted, the call rests on the fitted dose curve; in most records, active means well fitted curve in the direction sought with a large enough effect; inconclusive means small, poorly fitted or top-dose-only effect, or another doubt; inactive means no such curve, though single readings can be large; an effect the other way counts as inactive or inconclusive.

SMILES | TDP1 block | TDP1 cell CPT | DT40 TDP1 no CPT | TGFb inhibitor | HepG2 viability | IL1B secr inh
COc1ccc(CNC(=O)Oc2ccccc2)cc1Cl | -2% | ? | 12µM* | 16% | 5% | 10
CCCCCN1C2=NCCN2c2ccccc21 | 4%[56.1 µM] | 29µM* | 16µM* | ? | -16% | -2
COc1cccc(OCc2cc(C(=O)N3CCC(c4ccncc4)CC3)no2)c1 | 4% | 15µM* | 8.2µM* | -28% | -13% | -20
O=C1CC(c2ccccc2)CC(=O)C1CS(=O)(=O)c1ccccc1 (stereo not given) | 2% | -20% | ? | 18% | -2% | -13
CC(C)C(=O)Nc1nnc(S(=O)(=O)N2c3ccccc3CC2C)s1 (stereo not given) | 3% | 17% | 0% | -2% | 0% | 8
CC(C)COc1ccc(C(=O)N(Cc2ccco2)C2CCS(=O)(=O)C2)cc1 (stereo not given) | 5% | ? | 16µM* | 4% | -19% | 2
O=C1COC(c2ccccc2)C2CCCCN12 (stereo not given) | -5% | ? | ? | ? | -4% | 19
CC(=O)N1CCCc2cc(S(=O)(=O)N3CCCC(C(=O)Nc4ccc(C)cc4C)C3)ccc21 (stereo not given) | 2% | -27% | ? | 12% | 6% | 21
COc1ccc(NC(=O)N2CCCC(c3nc(-c4ccc(C(C)C)cc4)no3)C2)cc1 (stereo not given) | -2% | ? | 21µM* | 1% | -8% | -50*
CC(C)CC(c1nnnn1C(C)(C)C)N1CCN(Cc2ccccc2)CC1 (stereo not given) | 6% | -8% | ? | -7% | -8% | -15
COc1ccc(C)cc1NC(=O)c1ccccc1N(C)S(=O)(=O)c1ccccc1 | 1% | ? | 21µM* | -9% | -41% | -14
COc1ccc(-c2c(C#Cc3ccsc3)c3cc(-c4ccc5[nH]ccc5c4)ccc3n2C)cc1 | -3% | -23% | ? | 1% | 2% | 1
CN(C)C(=O)COc1ccccc1C(=O)OCC(=O)Nc1ccc(Oc2ccc(Br)cc2)cc1 | . | ? | 11µM* | -9% | -7% | .
COc1ccc2c(c1)[nH]c1c(=O)n(/N=C/c3ccc(OC)c(COc4ccccn4)c3)cnc12 | 1% | -18% | ? | -10% | -24% | -28
COc1ccc2[nH]c(=O)c(CN(C)C(=O)c3cccs3)cc2c1 | . | -20% | ? | -9% | -27% | -1
COc1ccc(Cn2c3nc4ccccc4nc3c3c(=O)n(Cc4ccco4)c(C)nc32)cc1 | 32µM* | . | . | . | . | .
Cc1cc(CN2CCCC(CO)(Cc3cccc(Cl)c3)C2)n[nH]1 (stereo not given) | 2% | 13% | -25% | -7% | -16% | -6
N#C/C(=C\c1cn(Cc2ccc(F)cc2)c2ccccc12)C(=O)NCc1ccco1 | -3% | 18µM* | ? | ? | -47% | 16
CC(=O)Nc1sc2c(c1CN1CCCC1)CCCC2 | 2% | 4% | -1% | -9% | -3% | 2
Cc1ccc(C(=O)N2CCOc3ccc(CN4CCN(Cc5ccccn5)CC4)cc3C2)cc1 | . | -1%[9.04 µM] | -22% | . | . | .
CCC(C)[C@@H](CN)NCC1(c2ccccc2)CC1 (stereo not given in full) | -1% | -4% | -10% | 11% | 18% | -9
O=C(Nc1ccc(Br)cn1)c1cccc(C(=O)Nc2ccc(Br)cn2)c1 | . | ? | ? | 4% | 0% | 40
Cc1ccc(C)c(OCC(=O)Nc2ccc(C(=O)O)cc2NC(=O)COc2cc(C)ccc2C)c1 | 7%[56.1 µM] | ? | ? | 0% | 4% | 61
